The text below walks through data of PubChem BioAssay AID690 (Sanford-Burnham Center for Chemical Genomics, 2007).

In all, about 96,000 compounds went through this assay and about 80 (0.08%) were called active. The list is a sample of the results. Measured potencies and affinities stand elsewhere. Unmarked numbers belong to inactive results. The rule behind the calls is not given here. Residues, ends and D or L forms follow the SMILES beside them.

The target in the test is Alkaline phosphatase, placental type (Homo sapiens) (UniProt P05187). Briefly: PLAP enzyme inhibitors, biochemical, luminescence, HTS (AID 690). Particulars: purified PLAP, luminescent substrate; at 20 µM; active compounds read high.
Alkaline phosphatase, placental type (Homo sapiens), sequence (P05187 whole entry, looked up): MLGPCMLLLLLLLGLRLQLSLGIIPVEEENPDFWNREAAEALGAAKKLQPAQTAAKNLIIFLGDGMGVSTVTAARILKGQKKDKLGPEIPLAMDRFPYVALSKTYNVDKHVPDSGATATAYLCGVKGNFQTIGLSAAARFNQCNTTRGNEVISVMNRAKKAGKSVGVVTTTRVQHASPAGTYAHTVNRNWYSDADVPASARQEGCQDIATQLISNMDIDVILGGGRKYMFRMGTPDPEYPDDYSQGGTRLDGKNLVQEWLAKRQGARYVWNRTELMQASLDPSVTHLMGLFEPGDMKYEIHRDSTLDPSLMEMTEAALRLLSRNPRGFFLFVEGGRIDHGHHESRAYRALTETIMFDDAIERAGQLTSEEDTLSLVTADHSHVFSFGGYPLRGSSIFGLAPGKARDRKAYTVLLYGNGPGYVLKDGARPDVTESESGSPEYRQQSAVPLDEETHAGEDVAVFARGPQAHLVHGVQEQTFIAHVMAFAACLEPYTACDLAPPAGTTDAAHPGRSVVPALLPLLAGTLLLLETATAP
One may read the inhibition as the change of the read-out against control, counted positive when it falls. Regarding `CCOc1cc(/C=C2\CCC/C(=C\c3cc(Cl)c(O)c(OCC)c3)C2=O)cc(Cl)c1O`, the inhibition was 26.7%. Under `COc1cc(/C=N/N(C)c2ccccc2)cc(Cl)c1O` stands 5.2%; under `N#CC(/C(=N/S(=O)(=O)c1cccs1)c1ccccc1)c1nc2ccccc2[nH]1` (configuration not stated), -67.4%. Under `O=C(Nc1ccc(Br)cc1)c1cnccn1` stands -8.2%. For `Cc1nc2c(cc(Oc3ccc(S(=O)(=O)N4CCOCC4)cn3)c3ccsc32)s1` the value was -48.6%; for `CN(C)C(C(=O)NC1CCCCC1)c1ccc(Cl)cc1` (configuration not stated), -18%; for `O=C(Nc1ccc2c(c1)OCCO2)C1c2ccccc2C(=O)N2CCc3ccccc3C12` (configuration not stated), 14.8%.

In the case of `Clc1ccc(/C=C/c2nc3ccccc3[nH]2)cc1`, the inhibition was 4.3%. Under `Clc1cccc(Cl)c1/C=C/c1nc2ccccc2[nH]1` stands 14.1%; under `Clc1nc(-c2n[nH]nc2Cl)n[nH]1`, 14.3%. For `Nc1nnc(-c2cc3ccccc3oc2=O)s1` the value was 3.8%; for `CNc1nnc(-c2cc3cc(Cl)ccc3oc2=O)s1`, -24.2%; for `CC1(C)Cc2c(sc3nc4n(c(=O)c23)CCC4)CO1`, -3.1%. Under `CC1(C)Cc2c(sc3nc4n(c(=N)c23)CCC4)CO1` stands -9.9%; under `CCCN1C(=O)NC2(O)C(=O)c3ccccc3C12O` (configuration not stated), 0.4%. For `C=CCOC(=O)C1=C(C)NC2(O)c3ccccc3C(=O)C12O` (configuration not stated), the inhibition was 10.9%. Under `CCSc1nc2c(c(=O)n1CC)SC(C)C2` (configuration not stated) stands -16%; under `Cn1c(=O)c2c(nc(NCCNC(=O)c3ccco3)n2Cc2ccc(Cl)cc2Cl)n(C)c1=O`, 6.4%; under `CN1/C(=C/C=N/n2cnnc2)C(C)(C)c2ccccc21`, 16.4%. For `CN1/C(=C\C(=O)c2ccco2)C(C)(C)c2ccccc21` the value was 3.8%; for `C=CCn1c(Cc2csc(N)n2)nnc1SCC(=O)Nc1ccccc1C(F)(F)F`, 21.5%. Under `CC(=O)Oc1ccc2c(C)cc(=O)oc2c1` stands 24.6%. On to `CC(=O)c1cc2c(C)cc(=O)oc2cc1O`, for which the inhibition is 15.2%.

As for `CCOC(=O)C(C)n1cnc2c(cnn2-c2ccc(Cl)cc2)c1=O` (configuration not stated), the inhibition was 1.3%. For `CCc1nnc(NC(=O)c2ccc(S(=O)(=O)N3CCCCCC3)cc2)s1` the value was -15.9%. On to `COc1ccc(C(c2nnnn2C2CCCC2)N2CCC(C(N)=O)CC2)c(OC)c1` (configuration not stated), for which the inhibition was -65.7%. Under `Cc1cc([N+](=O)[O-])ccc1NCc1ccccc1` stands 47.4%; under `COc1ccc(CNc2cc([N+](=O)[O-])ccc2OC)cc1`, 31.1%; under `Cc1cc(-c2nc3ncccc3o2)ccc1NC(=O)CC(C)C`, -19.3%. In the case of `CSc1cccc(NC(=O)Nc2ccccc2)c1`, the inhibition is 2.1%. Turning to `CSc1cccc(NC(=O)/C=C/c2ccc(Cl)cc2)c1`, the inhibition is 20.8%.

For the compound `CCS(=O)(=O)n1nc(-c2ccc(C)cc2)nc1N`, the inhibition is 13.8%. For `CCCN1C(=O)/C(=C/C=C2\N(CC)c3ccccc3C2(C)C)SC1=S` the value was 22.7%; for `CCN1C(=O)C(O)(CC(=O)/C=C/C=C/c2ccccc2)c2ccccc21` (configuration not stated), -9.7%; for `Cn1c(=O)oc2cc(S(=O)(=O)N3CCC(C(=O)N4CCc5ccccc5C4)CC3)ccc21`, 12.8%. For the compound `Cc1ccc(NC(=S)NCCC(c2ccccc2)c2ccccc2)c(C)c1`, the inhibition was -44%. For the compound `O=C1CC(SCCc2nc3ccccc3[nH]2)C(=O)N1c1ccc(Cl)cc1` (configuration not stated), the inhibition was -15.3%. For `COc1ccc(C2=C(C=Nc3c(C)n(C)n(-c4ccccc4)c3=O)C(c3ccccc3C)c3ccccc3O2)cc1OC` (configuration not stated) the value was -61%. Under `Cc1ccc(NC(=O)CCn2cccc2)cc1C` stands 5.5%; under `O=c1oc2ccccc2n1CSc1nc2ccccc2s1`, 46.4%. For `O=C(CSc1nc2ccccc2s1)N1c2ccccc2Sc2ccc(Cl)cc21` the value was 9.1%. For the compound `CCOc1ccc(C(CCc2ccccc2)NC(=O)c2ccccc2OC)cc1OCC` (configuration not stated), the inhibition was -15.5%.

Turning to `CS(=O)(=O)N1CCN(c2nc3ccccc3s2)CC1`, the inhibition is 2.4%.

With `COc1ccc(NC(=O)/C(C#N)=C/c2ccc(Br)o2)cc1`, the inhibition is -0.4%.

Turning to `COc1cc(/C=C(\C#N)C(=O)Nc2ccc(SC(F)F)cc2)cc(OC)c1OC`, the inhibition is -62%. Regarding `CCc1ccc(/C(C)=N\Nc2ccc([N+](=O)[O-])cc2)cc1`, the inhibition was 26.2%. Under `C/C(=N\Nc1nc(N)cc(Cl)n1)c1cccc([N+](=O)[O-])c1` stands -13.2%. For `COCCNC(=O)C(c1cccc(OC)c1)N(C(=O)Cn1nnc2ccccc21)c1cccnc1` (configuration not stated) the value was -24%. On to `CCOc1ccccc1C(=O)Nc1ccc(S(=O)(=O)N2CCOCC2)cc1`, for which the inhibition is -60.6%. As for `CCOc1ccc(Cl)cc1/C=N/O`, the inhibition was 10.1%. For `O/N=C/c1cc(Cl)ccc1OCc1ccccc1Cl` the value was 0%; for `COc1cccc(C(=O)NCCC2=CCCCC2)c1`, 8.1%; for `COc1cc(/C=N/NC(N)=S)ccc1OCC(=O)Nc1ccc(C)c(C)c1`, 4.4%. Under `CN1c2ccccc2C(C)(C)C12C=Cc1cc(O)ccc1O2` (configuration not stated) stands 27.8%; under `CN1c2ccccc2C(C)(C)C12C=Nc1c(ccc3ccccc13)O2` (configuration not stated), 0.3%. Under `CC1=NN(C(=O)Cc2ccc([N+](=O)[O-])cc2)C(O)(c2ccccc2)C1` (configuration not stated) stands -32.3%; under `CCOc1ccc(-c2nnc3sc(COc4ccc(C)cc4)nn23)cc1`, -25.7%; under `CCOc1ccc(-c2nnc3sc(COc4ccccc4)nn23)cc1`, 8.3%. In the case of `CCN(CC)S(=O)(=O)c1cc([N+](=O)[O-])ccc1NNC(=O)Nc1ccc(Cl)c(Cl)c1`, the inhibition is -23.2%. Under `Cc1cc(-c2nnc(SCC(=O)N3C(C)CCCC3C)o2)no1` (configuration not stated) stands 0.5%; under `CCOC(=O)C1=C(O)/C(=C/c2cc(OC)c(OC)c(OC)c2)N=C1C`, -30.7%. For `CCOC(=O)C1=C(O)/C(=C\c2ccc(OC)c(OC)c2)N=C1C`, the inhibition was -24.6%. On to `Cc1nn(-c2ccccc2)c(C)c1CCC(=O)O`, for which the inhibition is -21.2%. For `Cc1cc2cc(CN(CCCO)S(=O)(=O)c3cccc4nsnc34)c(=O)[nH]c2cc1C` the value was -57.9%; for `O=C(CCCn1c(SCC(=O)NCC2CCCO2)nc2ccccc2c1=O)NCC1CCCO1` (configuration not stated), -4.3%; for `O=C(CCCn1c(SCC(=O)NCC2CCCO2)nc2ccccc2c1=O)NCc1ccccc1` (configuration not stated), -31.1%.

On to `CC(C)(C)c1nn(-c2ccccc2)c2[nH]c(=O)c(CNc3ccc4c(c3)OCCO4)cc12`, for which the inhibition is -71.4%. `Cc1ccc(C(=O)CN(C(=O)c2ccc(Cl)c(Cl)c2)N2C(=O)C3CCCCC3C2=O)cc1` (configuration not stated): the inhibition was -10.4%. For `O=C(/C=C/NNC(=O)c1cccc(Br)c1)c1cccc(Br)c1` the value was -55.3%.

Regarding `CCC(=O)Nc1cccc(C(=O)/C=C/c2ccccc2)c1`, the inhibition is -3.5%. Under `O=C(CCN1C(=O)c2ccccc2C1=O)NC1=NCCS1` stands 8.9%; under `CCOC(=O)C1=NN(c2ccccc2)C(=O)/C1=C\c1ccc(N(C)C)cc1`, 2.6%. Under `CC1=NOC(=O)/C1=C/c1ccc(N(C)C)cc1` stands -1.4%; under `Cc1ccc(C(=O)Nc2nc3ccc(S(C)(=O)=O)cc3s2)s1`, 1.6%; under `Cc1ccc(CS/C(Nc2ccccc2C)=C(\C#N)C(=O)NCc2ccco2)c(C)c1`, -32.5%. `CC(C)Oc1ccc(CNC(=O)CC(c2ccccc2)c2cc(Cl)ccc2O)cc1` (configuration not stated): the inhibition is -26.3%. For `COC(=O)CSc1nsc(SCC(=O)OC)c1C#N` the value was 13.1%; for `CCc1c(C#N)c(N)nc(SCC(=O)OCc2ccccc2)c1C#N`, 14.4%. Take `O=C(O)CSCc1ccc(Cl)cc1`: the inhibition is -5.7%. Under `CS(=O)(=O)NCCSCc1ccc(Cl)cc1` stands -9.2%. Under `c1ccc2c(CSCCc3ccncc3)cccc2c1` stands -15.7%; under `c1ccc(SCCc2ccncc2)cc1`, -3.2%; under `CCn1c(C)c(C(C)=O)c(N2CCN(c3ccccc3)CC2)nc1=S`, -3.4%. For `O=C(NCc1ccc2c(c1)OCO2)C1CCCN(S(=O)(=O)c2cccc3nonc23)C1` (configuration not stated), the inhibition is -13.3%. For `O=C1N2CCSC2=NC1(Nc1ccccn1)C(F)(F)F` (configuration not stated) the value was 2%; for `COc1ccc(CNC(=O)c2ccccc2[N+](=O)[O-])cc1`, -9.5%. Under `CCC(CC)NC(=O)Cc1ccccc1[N+](=O)[O-]` stands -5.8%; under `Cc1ccc(N(CC(=O)NCc2ccncc2)S(C)(=O)=O)cc1Cl`, -7%.

Take `O=C(CSc1nnc(Cn2nnc3ccccc32)o1)N(Cc1ccc(F)cc1)c1ccccc1`: the inhibition was 2.6%. `CCSc1nc2c(cnn2-c2ccc(C)c(C)c2)c(=O)[nH]1`: the inhibition is -20.6%. Under `CCOC(=O)CN1C(=O)S/C(=C/c2ccc(N3CCCCC3)o2)C1=O` stands -4.2%.

Take `COC(=O)CN1C(=O)S/C(=C/c2ccc(N3CCCCC3)o2)C1=O`: the inhibition was -25.9%. As to `CCO/C=C1/C(=O)N(CC)c2ccccc21`, the inhibition is 4.3%. Under `O=C(OCC(O)CN1CCCCC1)C12CC3CC(CC(C3)C1)C2` (configuration not stated) stands -58.5%; under `COC(=O)C(N)Cc1ccc(O)cc1` (configuration not stated), 18.8%; under `COC(=O)C(CC(C)C)NC(=O)C(N)Cc1ccccc1` (stereo not drawn) (H-Phe-Leu-OMe; configuration not given here), -5.6%.

As to `O=C(CC(NC(=O)c1ccccc1Cl)c1ccccc1)Nc1ccc2c(c1)OCO2` (configuration not stated), the inhibition was 2.4%.
